# Measurements reported in PubChem BioAssay (Tox21).
# Active and inactive are the calls of the source. Calls come from the whole dose curve.
# Experiment: G protein-coupled receptor (GPCR) small molecule agonists, calcium flux assay: HEK293 wild type cell line counter screen (AID 1920065)
# Conditions: HEK293 WT calcium flux, fluorescence, agonist mode; series mostly up to 57.6 µM; activation: at the top concentration
# Excerpt: U.S. Tox21 Program National Center for Advancing Translational Sciences [NCATS] Division of Preclinical Innovation [DPI] U.S. Environmental Protection Agency [EPA] National Institutes of Environmental Health Sciences [NIEHS] National Toxicology Program [NTP] U.S. Food and Drug Administration [FDA] Assay overview: The increased intracellular calcium release that occurred upon G protein-coupled receptor (GPCR) activation led to the frequent use of calcium flux assays to detect GPCR activation. For the purpose of studying and screening compounds that may activate GPCR, receptor-overexpressing models were typically generated using Hek293 wild-type (WT) cells. In order to eliminate the compounds that may have induced calcium release for non-specific activation, a counter-assay utilizing calcium flux on Hek293 WT cells was performed. The data were formulated in order to serve as a control for any calcium flux detection utilizing Hek293 cells with either GPCR overexpression or gene modification. The procurement of Hek293 WT cells from ATCC. Fluorescence intensity can be utilized to determine the activation of the compound in a calcium flux assay. As a counter control, this cell line was utilized to screen the Tox21 10K compound library.
# Assay Protocol Summary: Hek293 cells were dispensed at 1500cells/4uL/well in 1536-well black wall/clear bottom plates using a multidrop dispenser. After the assay plates were incubated at a 37 C/5% CO2 incubator for 18 hours, 4 uL of Calcium Dye Solution was added to each well. The plates were incubated at 37 C for 1 hour. For agonist mode, 23 nL of compounds dissolved in DMSO, positive control (ATP) or DMSO only was transferred to the assay plate by a pin tool station. The fluorescence intensity in the plates was measured using FDSS 7000EX kinetic plate reader with a filter set of Ex/Em=480/540 for 3 min at 1 sec intervals. Each test compound was measured at 15 concentrations and in triplicates.
# % is set by controls: 0 for no effect and ±100 for the full control effect.
Structure (SMILES),activation,Potency
CCCCCCCCCCCCCCCCCC(=O)OCC(CC)CCCC (stereo not given),0.0964% (inactive),
C(/C=C/C=C/Nc1ccccc1)=Nc1ccccc1,-0.645% (inactive),
NS(=O)(=O)c1ccc(NC(=O)CCC(=O)O)cc1,0.331% [at 26.5 µM] (inactive),
CC(C)CCCC(C)CCO (stereo not given),1.66% (inactive),
C=CC(=O)NC(C)C,0.503% (inactive),
CC(C)(C)OCC1CO1 (stereo not given),-0.322% (inactive),
C1=CCC2CC=CC2C1 (stereo not given),0.559% (inactive),
COc1ccc(N)c(OC)c1,,inactive
O=C(CCS)OCC(COC(=O)CCS)(COC(=O)CCS)COC(=O)CCS,0.339% (inactive),
CCCCCCCCCCCCOCC1CO1 (stereo not given),,inactive
CSc1ccc2c(c1)N(CCC1CCCCN1C)c1ccccc1S2 (stereo not given),,inactive
CCOC(=O)C(C)Oc1ccc(Oc2cnc3cc(Cl)ccc3n2)cc1 (stereo not given),,inactive
O=S(=O)(O)c1ccc(N=Nc2c(O)ccc3cc(S(=O)(=O)O)ccc23)cc1,,inactive
OCC(CO)(CO)CO,,inactive
Cc1ccc(NC(=O)N(C)C)cc1NC(=O)N(C)C,-0.474% (inactive),
CCOC(=O)c1cc(=O)c2c(OCC(COc3cccc4oc(C(=O)OCC)cc(=O)c34)OC(=O)[C@@H](N)CCCCN)cccc2o1,-0.568% [at 26.5 µM] (inactive),
CC(C)(C)c1cc(Cc2cc(C(C)(C)C)c(O)c(C(C)(C)C)c2)cc(C(C)(C)C)c1O,,inactive
CCCOC(=O)C(C)O (stereo not given),-0.462% (inactive),
Clc1ccc(C(c2ccccc2Cl)C(Cl)Cl)cc1 (stereo not given),,inactive
c1ccsc1,1.22% (inactive),

Structure (SMILES),activation,Potency
CC(C)N=C=NC(C)C,0.973% (inactive),
C(=C\c1ccccc1)/c1ccccc1,1.08% (inactive),
CO[C@@]1(NC(=O)CSC[C@@H](N)C(=O)O)C(=O)N2C(C(=O)O)=C(CSc3nnnn3C)CS[C@@H]21,0.097% [at 26.5 µM] (inactive),
C=C(C)[C@@H]1CCC2=CC(=O)C[C@@H](C)[C@]2(C)C1,-0.428% (inactive),
Cc1cc(CCC(=O)OCCOCCOCCOC(=O)CCc2cc(C)c(O)c(C(C)(C)C)c2)cc(C(C)(C)C)c1O,0.834% (inactive),
CCCCCCCCCCCCCC[P+](CCCC)(CCCC)CCCC,,inactive
Oc1ccc(O)c2c(O)cccc12,-1.2% (inactive),
c1ccc(SCCSc2ccccc2)cc1,0.0878% (inactive),
CCCCOCCOCCOC(=O)CCCCC(=O)OCCOCCOCCCC,,inactive
CC1=CC[C@@]23C[C@@H]1C(C)(C)[C@@H]2CC[C@H]3C,0.152% (inactive),
CC(C)CNCC(C)C,-0.622% (inactive),
N#C[C@@H]1C[C@@H]2C[C@@H]2N1C(=O)[C@@H](N)C12CC3CC(CC(O)(C3)C1)C2,3.49% [at 26.5 µM] (inactive),
N#CC1(O)CCCCC1,0.081% (inactive),
N[C@H](C(=O)O)c1ccc(O)cc1,0.205% [at 11.8 µM] (inactive),
CN(C1CCCCC1)S(=O)(=O)c1ccccc1N,-1.56% (inactive),
C/C=C/C(=O)CCCC,-0.115% (inactive),
CCCCCCCCCC/C=C/C#N,1.16% (inactive),
Cc1[nH]cnc1-c1ccc(Cl)cc1,-0.348% [at 26.5 µM] (inactive),
O=C(OC(=O)c1ccccc1)c1ccccc1,-0.506% (inactive),
CC(=O)OCc1ccccc1,,inactive
